Measured values reported in the supplement of paper PMC9334596.
Where “and” joins values, the source holds several entries; their conditions need not be identical. Identical values can stand only once. Over roughly 5,300 compounds, “PER2::LUC luminescence relative to vehicle control” has its median near 0.96; the highest 2% begin near 1.3. Many of the other results were omitted from the sample, so the highest values are more common in it than they were.

Test system: mPer2Luc MEF
Experiment: PER2::LUC luminescence relative to vehicle control (fold of vehicle); higher = higher PER2::LUC reporter signal
Settings: 10 µM
In short: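 In 384-well plates, ~3000 mPer2Luc reporter mouse embryonic fibroblasts per well were cultured in DMEM with 10% FBS at 37 °C and 5% CO2 for 48 h before compounds from commercial libraries were added at 10 μM. ONE-Glo luciferase readings were taken 24 h and 30 h after treatment. Each value is PER2::LUC luminescence given as fold of vehicle control.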

SMILES	PER2::LUC luminescence (time after treatment 24 h)	PER2::LUC luminescence (time after treatment 30 h)
O=C(O)/C(=C\c1c(C(=O)O)[nH]c2cc(Cl)cc(Cl)c12)c1ccccc1	1.4	1.34
CC(=O)OC[C@@]1(O)C[C@@]23CC[C@@H]4c5ccoc5CC[C@@]4(C)[C@@H]2CC[C@@H]1C3	1.05	1.06
Cc1cc2sc(NC(=O)Cc3ccccc3)nc2cc1Cl	1.02	1.38
COc1cc(Nc2nc3c(s2)CCCC3c2ccc(F)cc2)ccc1-n1cnc(C)c1 (stereo not given)	1.05	1.02
C=CC(C)(C)c1cc(/C=C\C(=O)c2ccc(O)cc2)c(OC)cc1O	0.553	0.862
Nc1ccc(C(=O)Oc2ccccc2)c(O)c1	0.958	1.54
CCO[C@H]1CN(C2CCC(O)(c3ccc4c(c3)OCO4)CC2)C[C@@H]1NC(=O)CNC(=O)c1cccc(C(F)(F)F)c1 (stereo not given in full)	0.97	0.88
Clc1ccc(Nc2nc3ccccc3c3nc(C4CCCCC4)[nH]c23)cc1Cl	0.84	0.867
Nc1nc(Nc2ccc3c(c2)CCC(N2CCCC2)CC3)nn1-c1cc2c(nn1)-c1ccccc1CCC2 (stereo not given)	0.438	0.375
O=c1cnn([C@@H]2O[C@H](CO)[C@@H](O)[C@H]2O)c(=O)[nH]1	1.41	1.5
O=C(O)[C@H]1O[C@@H](Oc2cc3oc(-c4ccccc4)cc(=O)c3c(O)c2O)[C@H](O)[C@@H](O)[C@@H]1O	1.22	1.34
O=c1cc(-c2ccc(O)cc2)oc2cc(O)c([C@@H]3O[C@H](CO)[C@@H](O)[C@H](O)[C@H]3O)c(O)c12	0.972	0.983
COc1nccnc1NS(=O)(=O)c1ccc(N)cc1	1	1.97
O=C(O)Cc1cccc(OCCCN(Cc2cccc(C(F)(F)F)c2Cl)CC(c2ccccc2)c2ccccc2)c1	1.4	1.47
O=c1cc(-c2ccc(O)c(O)c2)oc2cc(O)cc(O)c12	1.01	1.1
C=CC1=C(C)C2=CC3=NC(=C(CC(=O)O)C4=NC(=C(C)C4=C(O)O)C=c4[nH]c(c(C)c4CC)=CC1=N2)C(CCC(=O)O)C3C (stereo not given)	0.911	0.984
OCC1OC(n2cnc3c(NC4CCCC4)nc(Cl)nc32)C(O)C1O (stereo not given)	0.932	0.97
CO/S(=N\S(=O)(=O)c1ccc(Cl)cc1)c1ccc([N+](=O)[O-])cc1 (stereo not given)	0.994	1.22
COc1ccc(CNC(=O)c2sc3nc(C)cc(C)c3c2N)cc1	0.953	0.979
CN1C(=O)C(Cc2c[nH]c3ccccc23)NC1=S (stereo not given)	1.15	1.36
COc1cc(CC(=O)O)ccc1O	0.99	0.874
O=C(/C=C/c1ccc(O)cc1)CC(=O)/C=C/c1ccc(O)cc1	1.1	1.07
O=C1c2ccccc2C(=O)C1c1ccc(Br)cc1	0.477	0.974

SMILES	PER2::LUC luminescence (time after treatment 24 h)	PER2::LUC luminescence (time after treatment 30 h)
O=C1c2ccccc2C(=O)C1c1ccccc1	1.05 and 0.913	1 and 0.991
N[C@@H](C(=O)N[C@@H]1C(=O)N2C(C(=O)O)=C(CSc3cn[nH]n3)CS[C@H]12)c1ccc(O)cc1	1	0.912
CC(C)=CC[C@@H](OC(=O)C=C(C)C)C1=CC(=O)c2c(O)ccc(O)c2C1=O	1.03	1.03
CC1(C)CC(NC(=O)C(=O)Nc2ccc(Br)cc2)CC(C)(C)N1	0.875	0.928
COc1ccc(-c2cc(=O)c3c(OC)c(OC)c(OC)c(OC)c3o2)cc1OC	0.626	0.784
CC(C)c1ccc2oc3nc(N)c(C(=O)O)cc3c(=O)c2c1	1.07	1.49
Cc1ncc([N+](=O)[O-])n1C	1.13	0.998
O=C[C@H](O)[C@H]1OC(=O)[C@@H](O)[C@H]1O	1.14	0.922
CC1=C([C@@H]2C=C3[C@@H](CC[C@]4(C)[C@@H]([C@H](C)CCCC(C)C)CC[C@@H]34)n3c(=O)n(-c4ccccc4)c(=O)n32)C[C@@H](O)C[C@@H]1O	0.94	0.899
CC(C)CCC[C@@H](C)[C@H]1CC[C@H]2[C@@H]3CC=C4C[C@@H](O)CC[C@]4(C)[C@H]3CC[C@]12C	0.926	0.923
O=C(Nc1cccc(Cl)c1)c1ccccn1	1.65	1.48
OCCOCCN1CCN(C(c2ccccc2)c2ccccc2)CC1	0.939	0.9
CN(Cc1ccccc1)c1ccc2cc(C(=O)O)c(=O)oc2c1	1.06	0.948
CC(C)(C)[Si](C)(C)Oc1ccc2oc(=O)c3c(c2c1)CCCN3	1.14	1.15
CCCNC[C@]1(O)[C@H](C)O[C@@H](O[C@H]2[C@H](C)[C@@H](O[C@@H]3O[C@H](C)C[C@H](N(C)C)[C@H]3O)[C@](C)(O)C[C@@H](C)CN[C@H](C)[C@@H](O)[C@](C)(O)[C@@H](CC)OC(=O)[C@@H]2C)C[C@@]1(C)OC	1.05	0.881
C[Si](C)(C)CCOCn1ccc2c(-c3cn[nH]c3)ncnc21	1.11	1.03
COc1cc(N2CCOCC2)ccc1NC(=O)c1csc(-c2cccnc2)n1	0.906	1.02
CC1=CC[C@@]2(C)CC[C@@](O)(C(C)C)[C@@H]2[C@@H](OC(=O)c2ccc(O)cc2)C1	1.08	1.15
O=C(O)c1ccccc1C(=O)Nc1ccc(S(=O)(=O)Nc2nccs2)cc1	0.993	0.892
CN(CCCNC(=O)c1ccc2nc3c(c(Cl)c2c1)CCCC3)Cc1ccccc1	0.848	0.958
CC(=O)CC(=O)Nc1ccc(Cl)c(C(F)(F)F)c1	1.35	1.37
COc1ccc(-c2coc3cc(O)ccc3c2=O)cc1S(=O)(=O)O	1	0.898
COc1ccc(CC(=O)c2ccc(O)cc2O)cc1	1.63	1.51

SMILES	PER2::LUC luminescence (time after treatment 24 h)	PER2::LUC luminescence (time after treatment 30 h)
C/C=C\c1ccc(OC)cc1	1	1.03
COc1ccc(-c2cc(=O)c3ccccc3o2)cc1	1.72	1.29
C[C@]12CC[C@@H]3c4ccc(O)cc4CC[C@H]3[C@@H]1C[C@H](O)[C@@H]2O	1.07	0.987
O=c1cc(-c2ccccc2)oc2cc(O)c(O)cc12	1.41	1.47
NCC(O)c1ccc(O)c(O)c1 (racemic)	1.04	1.12
CC[C@@H](C)[C@@H](O)[C@H](C)C(=O)[C@H](C)/C=C(\C)C[C@H](C)[C@@H]1OC(=O)[C@H]1CC	1.06	0.925
O=C(O)/C=C/c1ccc(-c2ccc(O)c(C34CC5CC(CC(C5)C3)C4)c2)cc1	0.735	0.721
CCOC(=O)c1cc(OC)c(OC)cc1NC(=O)c1cc(OC)c(OC)c(OC)c1	1.08	1.16
Cc1cc(C)c(/C=C2\C(=O)Nc3ccc(Cl)cc32)[nH]1	1.06	1.02
COc1ccc2cc1Oc1ccc(cc1)C[C@H]1c3cc(c(OC)cc3CCN1C)Oc1c(OC)c(OC)c(OC)c3c1[C@H](C2)N(C)CC3	0.81	0.85
CCC[C@@H]1C[C@@H](C(=O)N[C@@H]([C@H]2O[C@H](SC)[C@H](O)[C@@H](O)[C@H]2O)[C@H](C)Cl)N(C)C1	1.08	1.93
CCCCC(CC)COC(=O)C=Cc1ccc(OC)cc1 (stereo not given)	1.09	1.14
O=c1c(O)c(-c2cc(O)c(O)c(O)c2)oc2cc(O)cc(O)c12	1.22	1.34
CCCCCCCC(=O)CCc1ccc(O)c(OC)c1	1.04	0.901
C[C@@H]1O[C@@H](O[C@H]2[C@H](Oc3cc(O)c4c(=O)cc(-c5ccc(O)cc5)oc4c3)O[C@H](CO)[C@@H](O)[C@@H]2O)[C@H](O)[C@H](O)[C@H]1O	0.841	0.85
O=c1cc(-c2ccccc2O)oc2cc(O)ccc12	1.27	1.38
CS(=O)(=O)c1ccc(C(=O)Nc2ccc(Cl)c(-c3ccccn3)c2)c(Cl)c1	1.17	1.14
OC[C@H]1O[C@@H](n2cnc3c(NC4CCCC4)ncnc32)[C@H](O)[C@@H]1O	0.965	0.991
O=C(O)c1cccc(-c2noc(-c3ccccc3F)n2)c1	1.69	2.11
COc1ccc2ccc(=O)oc2c1	1	1.01
CNCc1ccc(C)c(NC(=O)c2ccc(Nc3nc(-c4ccccc4)c4ccccc4n3)cc2)c1	0.439	0.475
COc1ccc(-c2cc(=O)c3c(O)cc(O)cc3o2)cc1O	0.933	1.03
C[C@H](CCC(=O)NCC(=O)NCCS(=O)(=O)O)[C@H]1CC[C@H]2[C@@H]3[C@H](O)C[C@@H]4C[C@H](O)CC[C@]4(C)[C@H]3C[C@H](O)[C@]12C	0.886	0.904

SMILES	PER2::LUC luminescence (time after treatment 24 h)	PER2::LUC luminescence (time after treatment 30 h)
Nc1ccc(-c2ccc3ccccc3n2)cc1	1.74	1.29
NC[C@@H](O)c1ccc(O)c(O)c1	1.26	1.04
COc1ccc(-c2coc3c(OC)c(OC)cc(O)c3c2=O)cc1	1.01	1.13
CN1CC(=O)N=C1NC(=O)Nc1cccc(Cl)c1	0.949	1.1
CC1(C)CCC(C)(C)c2cc(C(=O)Nc3ccc(C(=O)O)cc3)ccc21	1.64	1.67
O=c1ncc(F)c[nH]1	0.979	0.911
OC[C@H]1O[C@@H](O[C@H]2[C@H](O)[C@@H](O)C(O)O[C@@H]2CO)[C@H](O)[C@@H](O)[C@H]1O (stereo not given in full)	1.03	1.06
NC1(C(=O)O)CCc2cc(C(=O)O)ccc21 (stereo not given)	0.992	0.984
O=c1oc2cc(O)ccc2c2oc3cc(O)ccc3c12	1.06	1.13
C#CCN(Cc1cc2c(=O)n(C)c(CN3CCN(C)CC3)nc2cc1Cl)c1ccc(C(=O)NCc2cccnc2)cc1	0.621	0.565
CC(=O)N[C@H]1[C@H]([C@H](O)[C@H](O)CO)O[C@@](Oc2c[nH]c3ccc(Br)c(Cl)c23)(C(=O)O)C[C@@H]1O	1	0.967
COc1ccccc1C(=O)Nc1cccc(NC(=O)c2cccc(C)c2)c1	0.917	0.985
NCC(O)c1ccc(O)c(O)c1 (stereo not given)	1.47	1.55
CCOC(=O)c1ccc(N(C)c2csc(-c3ccccc3)n2)cc1	1.19	1.58
O=C(c1ccc(CN2CCOCC2)cc1)N1CCN(C2CC2)CC1	1.07	0.963
CC(C)C[C@H](NC(=O)OCc1ccccc1)C(=O)N[C@@H](CC(C)C)C(=O)NCC(=O)CNC(=O)[C@H](CC(C)C)NC(=O)[C@H](CC(C)C)NC(=O)OCc1ccccc1	1.01	0.909
C[C@@]1(F)[C@H](O)[C@@H](CO)O[C@H]1n1ccc(=O)[nH]c1=O	0.965	0.937
NCCc1c[nH]cn1	0.832 and 0.572	0.983 and 0.838
O=C1OC(C=Cc2ccccc2)=NC1=Cc1cccnc1	1.03	1.05
CC(C)Cc1ccc([C@@H](C)C(=O)O)cc1	0.974	0.981
Oc1ccccc1NCc1ccccn1	0.921	1.05
